In PubChem BioAssay (NCATS):
Values joined by “and” are separate entries in the source; they are usually repeats but may differ in a detail not shown here. Equal entries are not always repeated. Values without a mark were called inactive. Results filed as inconclusive are left out. Entries that show only a call come without a potency. Active and inactive are the calls of the source. Unless noted, calls follow the shape of the dose curve; as a rule, active = well fitted curve in the direction sought with a large enough effect; inconclusive = small, poorly fitted or top-dose-only effect, or another doubt; inactive = no such curve, though single readings can be large; an effect the other way counts as inactive or inconclusive.

Tests used:
[1] = target: Glutaminase kidney isoform, mitochondrial (Homo sapiens) (UniProt O94925); experiment: qHTS for Inhibitors of Glutaminase (GLS): LOPAC Validation (AID 624146); conditions: glutaminase enzyme activity inhibition; series mostly up to 46.1 µM;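 also: glutamate product detected by oxidase and peroxidase coupled Amplex red fluorescence gain; nearly all actives have a fitted effect of over 60% in size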
Sequence of Glutaminase kidney isoform, mitochondrial (Homo sapiens) (O94925 whole entry, looked up, canonical isoform): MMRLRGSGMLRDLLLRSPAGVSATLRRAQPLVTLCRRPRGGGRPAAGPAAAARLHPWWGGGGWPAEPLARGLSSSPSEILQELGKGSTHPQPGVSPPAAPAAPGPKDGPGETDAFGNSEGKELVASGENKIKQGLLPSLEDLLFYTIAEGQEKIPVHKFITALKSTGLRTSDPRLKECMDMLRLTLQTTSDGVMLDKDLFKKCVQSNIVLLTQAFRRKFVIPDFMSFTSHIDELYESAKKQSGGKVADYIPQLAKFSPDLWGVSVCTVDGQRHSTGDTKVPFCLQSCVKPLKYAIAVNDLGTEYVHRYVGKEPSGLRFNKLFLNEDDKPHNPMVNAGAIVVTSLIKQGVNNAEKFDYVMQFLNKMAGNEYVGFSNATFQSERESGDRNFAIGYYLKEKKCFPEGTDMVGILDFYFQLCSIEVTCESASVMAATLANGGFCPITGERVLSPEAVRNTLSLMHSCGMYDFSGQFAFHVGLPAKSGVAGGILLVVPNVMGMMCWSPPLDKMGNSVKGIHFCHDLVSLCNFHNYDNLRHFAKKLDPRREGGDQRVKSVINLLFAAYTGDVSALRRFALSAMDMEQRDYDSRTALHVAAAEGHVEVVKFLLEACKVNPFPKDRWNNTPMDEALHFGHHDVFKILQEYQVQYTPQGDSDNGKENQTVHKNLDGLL
In short: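 Enzyme dispensed in phosphate buffer (45 mM, pH 8.2, 0.02% Tween-20), compounds pinned in, then 1 mM L-glutamine solution and the glutamate oxidase–HRP–Amplex Red mix added; fluorescence read immediately and again after 30 min at room temperature.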

[2] = qHTS of Trypanosoma Brucei Inhibitors: LOPAC Validation (AID 624147); conditions: purified enzyme assay, luminescence, 45 min; series mostly up to 57.5 µM
In short: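 Glycolytic pyruvate kinase of T. brucei was incubated with substrate, test compound and 130 uM ADP for 45 minutes at room temperature. Luminescent Kinase-Glo Plus signal was measured after 10 minutes.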

[3] = target: Glucagon-like peptide 1 receptor (Homo sapiens) (UniProt P43220); experiment: qHTS of GLP-1 Receptor Agonists: LOPAC Validation (AID 624148); conditions: GLP-1R agonist cell assay; series mostly up to 46.1 µM;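 also: higher luminescence signal means agonism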
Sequence of Glucagon-like peptide 1 receptor (Homo sapiens) (P43220 whole entry, looked up): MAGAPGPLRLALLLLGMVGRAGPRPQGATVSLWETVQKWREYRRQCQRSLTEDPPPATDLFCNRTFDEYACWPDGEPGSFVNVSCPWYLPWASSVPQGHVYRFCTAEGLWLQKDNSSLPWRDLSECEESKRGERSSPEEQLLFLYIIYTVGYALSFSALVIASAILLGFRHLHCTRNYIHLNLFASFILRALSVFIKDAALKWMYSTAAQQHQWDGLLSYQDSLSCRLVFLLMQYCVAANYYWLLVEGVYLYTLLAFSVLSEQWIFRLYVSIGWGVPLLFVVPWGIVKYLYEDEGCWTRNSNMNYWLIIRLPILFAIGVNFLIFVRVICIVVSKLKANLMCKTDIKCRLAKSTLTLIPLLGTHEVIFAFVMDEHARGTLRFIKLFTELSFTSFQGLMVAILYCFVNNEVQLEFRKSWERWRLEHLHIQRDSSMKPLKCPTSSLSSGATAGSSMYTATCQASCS
In short: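 HEK293 cells stably co-expressing a cAMP-responsive luciferase reporter and a hypersensitive GLP-1R were plated 12 h at 37 °C and exposed to compounds for 4-6 hr at 37 °C, 5% CO2. Luminescence was read 12 min after adding detection reagent.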

[4] = qHTS of Nrf2 Activators: LOPAC Validation (AID 624149); conditions: Nrf2/ARE reporter cell assay; series mostly up to 46.1 µM
In short: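 ARE reporter activation measured in AREc32 firefly luciferase cells after 24 hr compound exposure; Steady-Glo luminescence.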

[5] = HTS Assay for Allosteric Antagonists of the Human D2 Dopamine Receptor: Hit Validation in HTRF (AID 624455); conditions: Cells stably expressing D1 dopamine receptor, inhibition mode; series mostly up to 46.1 µM;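 also: stable D1 dopamine receptor cell line scored for blocking the D1 response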
In short: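 Signal from an HTRF read-out in D1-expressing stable cells gave hit activity as inhibition of the D1 response.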

[6] = S16 Schwann cell viability assay (CellTiter-Glo assay) (AID 624031); conditions: S16 rat Schwann cells viability, 24 h; series mostly up to 57.5 µM;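 also: native untransfected S16 rat Schwann cells; cellular ATP luminescence as a viability measure; nearly all actives have a fitted effect of over 70% in size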
In short: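 Following overnight culture in 10% FBS DMEM, parental S16 rat Schwann cells are dosed for 24 h at 37 °C. Viability is read as CellTiter-Glo luminescence and expressed as % activity relative to DMSO (0%) and no-cell wells.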

[7] = target: Luciferin 4-monooxygenase (Photinus pyralis) (UniProt P08659); experiment: Biochemical firefly luciferase enzyme assay for NPC (AID 624030);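 also: purified P. pyralis luciferase at 10 nM with luciferin and ATP substrate; nearly all actives have a fitted effect of over 70% in size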; conditions: purified P. pyralis luciferase, luminescence, 5 min; series mostly up to 58.6 µM
Sequence of Luciferin 4-monooxygenase (Photinus pyralis) (P08659 whole entry, looked up): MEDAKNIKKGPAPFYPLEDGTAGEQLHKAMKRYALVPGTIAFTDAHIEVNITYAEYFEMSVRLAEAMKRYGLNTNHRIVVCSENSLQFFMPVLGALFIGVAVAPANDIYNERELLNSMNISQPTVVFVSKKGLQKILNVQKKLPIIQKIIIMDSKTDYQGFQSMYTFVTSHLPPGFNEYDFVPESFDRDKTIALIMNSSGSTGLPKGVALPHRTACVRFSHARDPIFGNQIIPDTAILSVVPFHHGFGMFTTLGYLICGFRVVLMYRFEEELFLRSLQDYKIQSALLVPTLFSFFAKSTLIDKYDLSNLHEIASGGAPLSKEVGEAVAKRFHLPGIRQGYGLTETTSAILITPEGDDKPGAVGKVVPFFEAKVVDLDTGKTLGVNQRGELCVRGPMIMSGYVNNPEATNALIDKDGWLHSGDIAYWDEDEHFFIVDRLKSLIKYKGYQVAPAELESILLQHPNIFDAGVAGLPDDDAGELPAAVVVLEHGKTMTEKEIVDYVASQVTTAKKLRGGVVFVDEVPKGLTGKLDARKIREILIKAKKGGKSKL
In short: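 Counter-screen for direct inhibition of the luciferase enzyme by approved-drug library compounds, run at 10 nM enzyme in 50 mM Tris acetate (final). Luminescence was read within 5 min of enzyme-buffer addition and normalized to PTC124 versus DMSO (0%).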

[8] = qHTS assay for environmental chemicals that activate the Aryl hydrocarbon Receptor (AhR) signaling pathway (AID 651777); conditions: 1A2-DRE human hepatoma cells, luciferase, 24 h; activation: hits give high values; also: nearly all actives have a fitted effect of over 15% in size
In short: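 Concentration–response screening used 1,200 1A2-DRE cells per well, 24 hr compound exposure (37 C, 5% CO2), and One-Glo luminescence as the AhR-driven CYP1A2 reporter signal.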

[9] = target: Peroxisome proliferator-activated receptor alpha (Homo sapiens) (UniProt Q07869); experiment: qHTS assay for small molecule agonists of the peroxisome proliferator-activated receptor alpha (PPARalpha) signaling pathway (AID 651778); conditions: PathHunter PPARalpha complementation, chemiluminescence, 6 h; hits give high values
Sequence of Peroxisome proliferator-activated receptor alpha (Homo sapiens) (Q07869 whole entry, looked up): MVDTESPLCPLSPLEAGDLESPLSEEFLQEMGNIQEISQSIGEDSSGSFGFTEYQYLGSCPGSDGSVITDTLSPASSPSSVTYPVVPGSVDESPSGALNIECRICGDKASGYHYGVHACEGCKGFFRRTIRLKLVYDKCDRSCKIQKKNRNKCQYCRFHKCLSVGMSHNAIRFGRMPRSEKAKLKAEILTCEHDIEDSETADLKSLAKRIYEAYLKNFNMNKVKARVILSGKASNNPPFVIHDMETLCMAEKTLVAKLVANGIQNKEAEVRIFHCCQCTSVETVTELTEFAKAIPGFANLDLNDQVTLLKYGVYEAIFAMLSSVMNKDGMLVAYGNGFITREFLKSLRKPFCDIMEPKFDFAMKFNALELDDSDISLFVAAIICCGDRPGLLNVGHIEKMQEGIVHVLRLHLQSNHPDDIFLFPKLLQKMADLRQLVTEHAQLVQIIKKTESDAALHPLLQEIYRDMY
In short: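 Cells plated at 2,000/well and held overnight at 37 C, 5% CO2, then compound added by pin tool for 6 hr; after PathHunter detection reagent and 60 min at room temperature, chemiluminescence from enzyme complementation was read.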

[10] = S16 Schwann cell PMP22 intronic element firefly luciferase assay (AID 624032); conditions: S16 rat Schwann cells, PMP22 element FLuc, 24 h; series mostly up to 57.5 µM; also: nearly all actives have a fitted effect of over 30% in size
In short: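 Rat S16 Schwann cells stably carrying a PMP22 intronic element-driven Fluc reporter were seeded overnight, then exposed to compounds for 24 h at 37 °C. Luminescence was normalized to PTC124 (positive control) and DMSO (0% activity).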

[11] = S16 Schwann cell PMP22 intronic element beta-lactamase assay (AID 624044; calls by dose curve; also: nearly all actives have a fitted effect of over 15% in size); conditions: S16 rat Schwann cells, PMP22 element beta-lactamase FRET, 24 h; series mostly up to 38.3 µM
In short: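 Rat S16 Schwann cells with beta-Lac driven by a PMP22 intronic element, compound-treated 24 h at 37 °C. LiveBLAzer FRET B/G read: 460 nm normalized to potassium clavulanate vs DMSO; 535 nm FRET as viability; concentration-effect curves classified.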

[12] = qHTS assay for small molecule agonists of the antioxidant response element (ARE) signaling pathway (AID 651741; active = well fitted activation curve with a large enough effect in the signal ratio; the % refers to the signal ratio; also: potency is read from the fitted curve at half-maximal effect); conditions: HepG2 ARE-bla reporter, beta-lactamase FRET ratio, 16 h; series mostly up to 96 µM
In short: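 ARE-bla HepG2 cells (beta-lactamase reporter under ARE control) were plated at 2,000 cells/well, preincubated 5 h at 37 C/5% CO2, then treated with DMSO-dissolved compounds for 16 h at 37 C; LiveBLAzer B/G FRET substrate added, fluorescence read after 2 h at room temperature.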

[13] = qHTS assay for small molecule activators of the nuclear factor-kappa B (NF-kB) signaling pathway (AID 651749; active = well fitted activation curve with a large enough effect in the signal ratio; the % refers to the signal ratio); conditions: NF-kB-bla ME-180 cells, beta-lactamase FRET ratio, 16 h; hits give high values
In short: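 ME-180 cells stably carrying a beta-lactamase reporter under an NF-kB response element were exposed to compound or DMSO vehicle for 16 hr at 37C, 5% CO2. Pathway activation was read by FRET, since reporter expression disrupts FRET.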

[14] = qHTS assay for small molecule disruptors of the mitochondrial membrane potential - 1 hr assay (AID 651754; calls by dose curve; also: potency is read from the fitted curve at half-maximal effect; nearly all actives have a fitted effect of over 35% in size); conditions: series mostly up to 92.2 µM
In short: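 Steps: seed HepG2 cells and let attach overnight; pin-transfer compound or vehicle; incubate 1 hr at 37C; add Mito-MPS dye for 30 min; read two-channel fluorescence for monomer and aggregate forms.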

[15] = qHTS assay for small molecule disruptors of the mitochondrial membrane potential - 5 hr assay (AID 651755; calls by dose curve; also: potency is read from the fitted curve at half-maximal effect; nearly all actives have a fitted effect of over 40% in size); conditions: JC-1-type ratio dye; series mostly up to 92.2 µM
In short: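 HepG2 cells, attached overnight at 37C, were exposed to compound or DMSO for 5 hr at 37C, 5% CO2. Mito-MPS dye was then added for 30 min, and fluorescence read at 490/535 nm (monomers) and 540/590 nm (aggregates).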

[16] = target: Nuclear receptor ROR-gamma (Homo sapiens) (UniProt P51449); experiment: qHTS assay for small molecule antagonists of the retinoid-related orphan receptor gamma (ROR-gamma) signaling pathway (AID 651802); conditions: ROR-gamma antagonist cell reporter assay; series mostly up to 92.2 µM; also: potency is read from the fitted curve at half-maximal effect; nearly all actives have a fitted effect of over 60% in size
Sequence of Nuclear receptor ROR-gamma (Homo sapiens) (P51449 whole entry, looked up): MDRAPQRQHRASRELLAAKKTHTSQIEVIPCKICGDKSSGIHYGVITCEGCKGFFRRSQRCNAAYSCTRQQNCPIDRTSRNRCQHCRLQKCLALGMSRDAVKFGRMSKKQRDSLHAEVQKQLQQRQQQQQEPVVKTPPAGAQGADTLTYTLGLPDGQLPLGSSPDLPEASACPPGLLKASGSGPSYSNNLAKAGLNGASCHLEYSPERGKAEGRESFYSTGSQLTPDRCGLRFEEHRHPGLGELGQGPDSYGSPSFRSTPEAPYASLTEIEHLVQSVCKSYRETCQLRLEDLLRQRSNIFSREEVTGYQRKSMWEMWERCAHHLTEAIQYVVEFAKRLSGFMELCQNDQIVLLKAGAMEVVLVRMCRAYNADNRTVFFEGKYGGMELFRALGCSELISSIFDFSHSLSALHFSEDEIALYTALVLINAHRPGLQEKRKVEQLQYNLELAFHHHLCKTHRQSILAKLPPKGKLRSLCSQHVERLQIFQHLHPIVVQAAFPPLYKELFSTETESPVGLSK
In short: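 Antagonism is scored as a fall in luminescence from a RORE-luciferase reporter in CHO cells expressing ROR under a TET-inducible promoter, measured 16hr after doxycycline induction in the presence of compound.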

In the case of CC(=O)NBr, the Potency [1] is reported as “inactive”, the Potency [2] is reported as “inactive” and the outcome [3] is reported as “inactive”. For the same compound, the Potency [4] was “inactive” and the Potency [5] was “inactive”.
With COC([CH2][Hg])CNC(=O)c1ccccc1OCC(=O)O (centres undefined) the Potency [6] was “inactive”.
For CCCSP(=O)(OCC)SCCC, the Potency [7] was “inactive”, the activation [8] was -2.38% and the max response [9] was 0.388%.
With NC(=O)c1cc(N2CC2)c([N+](=O)[O-])cc1[N+](=O)[O-] the Potency [1] was “inactive”, the Potency [2] was “inactive” and the outcome [3] was “inactive”. The Potency [4] was “inactive” and the Potency [5] was “inactive”.
With Oc1cc(Cl)c(Cl)cc1Cl the Potency [7] was “inactive”, the Potency [10] was “inactive” and the Potency [11] was “inactive”. For the same compound, the Potency [12] was 42.2 µM (active), the activation [13] was 1.51% and -0.218% and the Potency [14] was 47.3 µM (active). The Potency [15] was 47.3 µM (active), the activation [8] was 3.21% and 2.24% and the max response [9] was -3.77% and 0.0897%. For the same compound, the Potency [16] was 23.7 µM (active).
In the case of O=C(CCl)c1ccc(Oc2ccc(C(=O)CCl)cc2)cc1, the Potency [6] is reported as “inactive”, the Potency [10] is reported as “inactive” and the Potency [11] is reported as “inactive”.
For CC(N)c1cccc(Cl)c1Cl (centres undefined), the Potency [1] was “inactive”, the Potency [2] was “inactive” and the outcome [3] was “inactive”. For the same compound, the Potency [4] was “inactive” and the Potency [5] was “inactive”.
With O=[N+]([O-])c1cc(I)c(O)c(I)c1 the Potency [6] was “inactive” and the Potency [10] was “inactive”.
In the case of NCCc1c[nH]c2ccc(C(N)=O)cc12, the Potency [1] is reported as “inactive”, the Potency [2] is reported as “inactive” and the outcome [3] is reported as “inactive”. For the same compound, the Potency [4] was “inactive” and the Potency [5] was “inactive”.
With CC(N)Cc1c[nH]c2ccc(OCc3cccs3)cc12 (centres undefined) the Potency [1] was “inactive”, the Potency [2] was “inactive” and the outcome [3] was “inactive”. The Potency [4] was “inactive” and the Potency [5] was “inactive”.
